The results in this text go back to PubChem BioAssay AID1502 (Sanford-Burnham Center for Chemical Genomics, 2009).

The list shows a part of the results. Unmarked numbers belong to inactive results. Active and inactive are the calls of the source. No stated cut-off is given here; in the data, active means inhibition above about 40%; inactive means the rest.

The target of the experiment is Runt-related transcription factor 1 (Homo sapiens) + Core-binding factor subunit beta (Homo sapiens) (UniProt Q01196+Q13951). Put plainly: Runt domain/CBFb interaction disruptors – biochemical, TR-FRET (AID 1502). The settings on record: TR-FRET RUNX1 Runt domain-CBFb binding; at 20 µM; stronger effect = higher value. Background: Time-resolved FRET reads energy transfer from a long-lived donor to a nearby acceptor.
Chain of Runt-related transcription factor 1 (Homo sapiens) + Core-binding factor subunit beta (Homo sapiens) (Q01196 whole entry, looked up, the tested form may be a part): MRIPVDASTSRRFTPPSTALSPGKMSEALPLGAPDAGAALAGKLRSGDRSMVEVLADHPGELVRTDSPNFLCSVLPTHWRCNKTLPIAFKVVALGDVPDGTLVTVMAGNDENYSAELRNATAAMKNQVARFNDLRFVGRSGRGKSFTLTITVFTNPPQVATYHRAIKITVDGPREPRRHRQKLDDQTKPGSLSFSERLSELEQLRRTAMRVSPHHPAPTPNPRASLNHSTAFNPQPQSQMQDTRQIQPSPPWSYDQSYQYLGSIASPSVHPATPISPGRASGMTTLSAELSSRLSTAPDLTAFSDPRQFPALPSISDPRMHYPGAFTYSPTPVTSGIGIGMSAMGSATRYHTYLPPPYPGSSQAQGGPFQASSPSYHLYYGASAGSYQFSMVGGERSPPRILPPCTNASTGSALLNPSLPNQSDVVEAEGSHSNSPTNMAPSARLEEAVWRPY
Chain of Runt-related transcription factor 1 (Homo sapiens) + Core-binding factor subunit beta (Homo sapiens) (Q13951 whole entry, looked up, the tested form may be a part): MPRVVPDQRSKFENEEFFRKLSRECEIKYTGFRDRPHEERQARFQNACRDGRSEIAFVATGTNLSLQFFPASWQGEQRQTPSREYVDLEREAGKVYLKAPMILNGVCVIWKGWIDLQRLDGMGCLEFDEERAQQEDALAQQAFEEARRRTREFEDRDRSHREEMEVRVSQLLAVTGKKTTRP
Turning to `CC(C)Oc1ccc(/C=C(\NC(=O)/C=C/c2ccco2)C(=O)NCCc2nc3ccccc3[nH]2)cc1`, the inhibition (usually the change of the read-out against control, counted positive when it falls) is -3.3%.
The result for `CC(=O)Oc1ccc2c(C)c(CC(C)O)c(=O)oc2c1` (stereo unspecified) reads 14%; that for `COCC(C)OC(=O)c1c(N)n(CCCN2CCOCC2)c2nc3ccccc3nc12` (stereo unspecified), 53.2% (active).
As to `Cc1cccc(-n2c(N)c(C(=O)N3CCN(C)CC3)sc2=S)c1`, the inhibition is 18.2%.
The result for `COc1c(O)ccc2c1CN1CCc3cc4c(cc3C1C2)OCO4` (stereo unspecified) reads 20.3%; that for `Cc1cc(C)c2c3c(sc2n1)C(c1ccccc1)C(C#N)=C(N)O3` (stereo unspecified), 1.6%.
The result for `N#CC1=C(N)Oc2cc(O)ccc2C1C1CCCCC1` (stereo unspecified) reads -0.9%; that for `Brc1ccc(CSc2ccc(-c3ccco3)nn2)cc1`, 73.7% (active); that for `Cc1cc(F)ccc1S(=O)(=O)Nc1ncnc2scc(-c3ccc(F)cc3)c12`, -13.5%.
The result for `CCOC(=O)c1cc2c(=O)n3ccccc3nc2n(CC(C)C)c1=NC(=O)c1c(-c2c(F)cccc2Cl)noc1C` reads -8.1%; that for `CCOc1cccc(/C=N/N2C(=O)CSC2=S)c1O`, 77.6% (active).
With `CCCS(=O)(=O)N1CCCC(C(=O)NCc2ccco2)C1` (stereo unspecified), the inhibition was 2.1%.
For the compound `COC(=O)Cn1c2ccc(C)cc2c2nc(C)sc21`, the inhibition is 24.5%.
The result for `O=C1c2ccccc2C(Nc2ccc3c(c2)OCCO3)N1Cc1ccco1` (stereo unspecified) reads 2%; that for `CCC(=O)Nc1c(S(=O)(=O)c2ccccc2)c2nc3ccccc3nc2n1Cc1ccccc1`, 62.4% (active); that for `COc1ccc(C2C(C#N)=C(N)Oc3cc(N)ccc32)cc1OC` (stereo unspecified), -6.8%.
